Pf growth 48h: P. falciparum growth inhibition at 48 hours (one generation). P. falciparum luciferase growth in erythrocytes, 48 h. Potency, µM (titrated, usually from 28.7 µM), for the others: at the highest dose activity change, negative = inhibition, most hits filed as inhibitors. 310,000 compounds, 5.9% hits. AID 504832
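First compound was added to culture medium, then infected red cells at 0.1% parasitemia and 2% hematocrit (final). After incubation at 37 C under 5% CO2, luciferase detection reagent was dispensed and light output recorded.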
AmpC detergent: AmpC beta-lactamase inhibition with detergent present | P00811 | AmpC hydrolysis of nitrocefin, absorbance 480 nm, 0.01% Triton | Potency, µM (series often up to 114 µM), without a hit: top-dose activity change, negative = inhibition, actives largely listed as inhibitors | 370,000 compounds, 0.041% hits;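 further: 0% = no-compound wells and -100% = no-enzyme wells; nearly all actives have a fitted effect of over 25% in size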
Target sequence (P00811 whole entry, looked up): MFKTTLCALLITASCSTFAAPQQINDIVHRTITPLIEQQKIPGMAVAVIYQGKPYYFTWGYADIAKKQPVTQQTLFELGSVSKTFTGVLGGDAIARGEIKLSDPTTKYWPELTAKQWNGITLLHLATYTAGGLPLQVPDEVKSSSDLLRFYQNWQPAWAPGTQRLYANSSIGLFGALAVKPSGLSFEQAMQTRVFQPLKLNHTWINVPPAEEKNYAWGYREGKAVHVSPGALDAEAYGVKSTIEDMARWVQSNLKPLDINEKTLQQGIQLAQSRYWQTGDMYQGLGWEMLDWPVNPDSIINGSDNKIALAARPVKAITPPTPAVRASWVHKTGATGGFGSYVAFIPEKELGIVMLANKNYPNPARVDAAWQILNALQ
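20 mM phosphate pH 7.0 + 0.01% (detergent screen) or 0.0001% Triton X-100; 5.3 nM AmpC reagent; cpd preinc 15 min RT; nitrocefin (800 uM stock) to start; A480 q20 s × 4 min; Activity was normalised to no-enzyme and no-compound control wells.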
AmpC inh no detg: inhibitors of E. coli AmpC beta-lactamase without detergent | P00811 | AmpC nitrocefin hydrolysis, absorbance 480 nm, 0.0001% Triton | Potency, µM (doses to about 57.1 µM), for the others: at the highest dose activity change, negative = inhibition, most hits filed as inhibitors | 330,000 compounds, 0.52% hits;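 further: plate controls were no compound for no effect and no enzyme for full effect; nearly all actives have a fitted effect of over 20% in size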
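20 mM phosphate pH 7.0 + 0.01% (detergent screen) or 0.0001% Triton X-100; 5.3 nM AmpC reagent; cpd preinc 15 min RT; nitrocefin (800 uM stock) to start; A480 q20 s × 4 min; Activity was normalised to no-enzyme and no-compound control wells.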
HCV inh: inhibitors of hepatitis C virus infection; Potency, µM (titrated, usually from 41.8 µM), without a hit: top-dose activity change, negative = inhibition, hits mostly inhibitors; Huh7.5.1 HCVcc-Cre infection, luciferase reporter, 44 h; 340,000 compounds, 3.4% hits
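Infectious HCV cell culture screen: compound-treated cells (1,000/well, pre-plated 4 h) are infected with HCVcc-Cre at roughly 0.5 moi and grown 44 h. Infection is quantified by luciferase signal after 15 min substrate incubation at room temperature.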
AMA1-RON2 inh: AMA1-RON2 (P. falciparum) interaction inhibition; AlphaScreen AMA1-biotinylated RON2 peptide binding; Potency, µM (series often up to 58.2 µM), for the others: at the highest dose activity change, negative = inhibition, usual class: inhibitors; 360,000 compounds, 0.2% hits;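 further: 0% = vehicle wells and -100% = peptide control; nearly all actives have a fitted effect of over 45% in size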
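AMA1 (3D7) with his tag at 25 nM final met compounds first, then biotinylated RON2 peptide at 25 nM; detection used donor plus acceptor beads, 10 µg/mL apiece, read by AlphaScreen after 30 min at room temperature.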
Pf growth 96h: P. falciparum growth inhibition at 96 hour, primary screen for plastid delayed-death inhibitors | P. falciparum luciferase reporter growth, 96 h | Potency, µM (top dose mostly 28.7 µM), for inactives: at the top dose activity change, negative = inhibition, actives largely listed as inhibitors | 320,000 compounds, 6.9% hits
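Parasite growth measured via integrated firefly luciferase reporter in P. falciparum. Infected erythrocytes at 2% hematocrit, 0.05% parasitemia final were treated 96 hours at 37 C under 5% CO2, and luminescence was read.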
An asterisk follows results filed as active; [ ] = remark or other dose. This is a sample that favours compounds with a hit; in the whole collection about 11% have one here. The call rests on the fitted dose curve; in most records, active means well fitted curve in the direction sought with a large enough effect; inconclusive means small, poorly fitted or top-dose-only effect, or another doubt; inactive means no such curve, though single readings can be large; an effect the other way counts as inactive or inconclusive. Unless noted, on the % scale 0 is the no-effect control and ±100 the full control effect; potency means the concentration at half of the fitted maximal effect.

What do the screens show for `COc1ccc(Cl)cc1NC(=O)NC1CCCCC1`?
AmpC detergent: inconclusive; AmpC inh no detg: -29%; HCV inh: inconclusive; AMA1-RON2 inh: inconclusive; Pf growth 96h: 0%

How did Cc1cc(SCC(=O)NCc2ccc(Cl)cc2)nc(=O)[nH]1 do in these assays?
AmpC detergent: 3%

How did Cc1ccn2c(Nc3ccc4c(c3)OCO4)c(-c3ccccn3)nc2c1 do in these assays?
Pf growth 48h: 12µM*; AmpC detergent: 3%; AmpC inh no detg: 94%; HCV inh: inconclusive; AMA1-RON2 inh: -13%; Pf growth 96h: inconclusive

What do the screens show for `COC(=O)C1=CN(c2ccc(OC)cc2)C=C(C(=O)OC)C1c1ccc([N+](=O)[O-])cc1`?
Pf growth 48h: 13µM*; AmpC detergent: -3%; AmpC inh no detg: 118%; HCV inh: -3%; AMA1-RON2 inh: 2%; Pf growth 96h: 4.1µM*

How did CCCS(=O)(=O)N1CCC(C(=O)NCCCOC)CC1 do in these assays?
Pf growth 48h: 14%; AmpC detergent: -10%; AmpC inh no detg: -6%; HCV inh: 20%; AMA1-RON2 inh: 3%; Pf growth 96h: 59%

Results for CCc1ccc2occ(CC(=O)Nc3ccc(C)c(C)c3)c2c1 ?
AmpC detergent: -13%

What do the screens show for `Cn1c(N)c(C(=O)COC(=O)/C=C/c2cccc(Br)c2)c(=O)n(C)c1=O`?
Pf growth 48h: 13µM*; AmpC detergent: -5%; AmpC inh no detg: -37%; HCV inh: 3%; AMA1-RON2 inh: -8%; Pf growth 96h: -112%

What do the screens show for `CC[n+]1c(/C=C2/C=C(C)CC(C)(C)C2)sc2ccc(OC)cc21`?
Pf growth 48h: 0.37µM*; AmpC detergent: 2%; AmpC inh no detg: 50%; HCV inh: inconclusive; AMA1-RON2 inh: inconclusive; Pf growth 96h: 36%

How did CCN1CCN(C(c2ccccc2Cl)c2c(O)cc(C)n(CCOC)c2=O)CC1 (stereo not drawn) do in these assays?
AmpC detergent: 11%

Results for Clc1ccc(-c2noc(CSc3nnc(-c4ccncc4)n3-c3ccccc3)n2)cc1 ?
Pf growth 48h: -22%; AmpC detergent: -12%; AmpC inh no detg: 116%; HCV inh: 4µM*; AMA1-RON2 inh: -11%

Results for COc1ccc(C2c3c(ncn(CCCN4CCOCC4)c3=N)Oc3ccc4ccccc4c32)cc1OC (stereo not drawn) ?
Pf growth 48h: 4.1µM*; AmpC detergent: 0%; AmpC inh no detg: 214%; HCV inh: 22µM*; AMA1-RON2 inh: -9%; Pf growth 96h: 1.9µM*

What do the screens show for `COc1ccc(-c2cc3c(nn2)-c2ccccc2C3=O)cc1`?
Pf growth 48h: 19%; AmpC detergent: inconclusive; AmpC inh no detg: -8%; HCV inh: 7%; AMA1-RON2 inh: -15%; Pf growth 96h: 1.9µM*

What do the screens show for `O=C(N1CCN(c2ccccc2)CC1)C12CC3CC(CC(C3)C1)C2`?
Pf growth 48h: inconclusive; AmpC detergent: -12%; AmpC inh no detg: 0%; HCV inh: 7%; AMA1-RON2 inh: inconclusive; Pf growth 96h: inconclusive

Results for COc1ccc(-c2cccc3c2C2CC3CCN2C(=O)OCc2ccccc2)cc1 (stereo not drawn) ?
HCV inh: 7.9µM*; AMA1-RON2 inh: -5%

How did CCOC(=O)c1c(C)[nH]c(C)c1C(=O)CN1C(=O)NC2(CCC(C)CC2)C1=O (stereo not drawn) do in these assays?
Pf growth 48h: inconclusive; AmpC detergent: -13%; AmpC inh no detg: -26%; HCV inh: -17%; AMA1-RON2 inh: -7%

How did CCOc1ccccc1NC(=O)C(NCC1(N2CCCCC2)CCCCC1)c1ccccc1 (stereo not drawn) do in these assays?
Pf growth 48h: inconclusive; AmpC detergent: -6%; AmpC inh no detg: 38%; HCV inh: inconclusive; AMA1-RON2 inh: -1%; Pf growth 96h: 3.7µM*

How did CCOc1ccc(N(CC)C(=O)COc2cc(=O)n(C)c3ccccc23)cc1 do in these assays?
Pf growth 48h: inconclusive; AmpC detergent: inconclusive; AmpC inh no detg: 25µM*; HCV inh: 11%; AMA1-RON2 inh: -8%; Pf growth 96h: inconclusive

Results for Cc1cccc(Nc2nc3c(S(=O)(=O)c4ccc(Br)cc4)nnn3c3ccsc23)c1C ?
AmpC detergent: 0%

How did NC(=O)c1ccc([N+](=O)[O-])cc1Cl do in these assays?
Pf growth 48h: inconclusive; Pf growth 96h: 11µM*

What do the screens show for `CCOCCCNC(=S)N1CCCN(c2nc3c(C)c(C)ccc3cc2C#N)CC1`?
Pf growth 48h: -5%; AmpC detergent: -1%; AmpC inh no detg: -24%; HCV inh: 10µM*; AMA1-RON2 inh: 27%; Pf growth 96h: inconclusive

What do the screens show for `Cc1cc(C)cc(NC(=O)Cn2nnc(C(=O)Nc3cc(C)cc(C)c3)c2N)c1`?
AmpC detergent: 1%

Results for CCNC(=S)N1CCN(c2ccc([N+](=O)[O-])cc2)CC1 ?
Pf growth 48h: 12µM*; AmpC detergent: -6%; AmpC inh no detg: -13%; HCV inh: -3%; AMA1-RON2 inh: -9%; Pf growth 96h: 6.6µM*

What do the screens show for `O=C(NC1CCCC1)c1c[nH]c2ccc(S(=O)(=O)Nc3cccc(C(F)(F)F)c3)cc2c1=O`?
AmpC detergent: 0%

How did CC(C)(C)C(=O)OCOC(=O)[C@@H]1N2C(=O)[C@@H](N=CN3CCCCCC3)[C@H]2SC1(C)C do in these assays?
Pf growth 48h: -15%; AmpC detergent: inconclusive; AmpC inh no detg: 6%; HCV inh: 0.5µM*; AMA1-RON2 inh: 50%; Pf growth 96h: -3%

What do the screens show for `N=c1ccn(Cc2ccc(Cl)cc2)cc1`?
Pf growth 48h: 1.9µM*; AmpC detergent: -9%; AmpC inh no detg: -1%; HCV inh: 1.1µM*; AMA1-RON2 inh: -2%; Pf growth 96h: 7%

What do the screens show for `CCc1nc2ccc(C(=O)NCCCN3CCN(c4ccc(F)cc4)CC3)cc2nc1CC`?
Pf growth 48h: inconclusive; AmpC detergent: 0%; AmpC inh no detg: 50%; HCV inh: inconclusive; AMA1-RON2 inh: -18%; Pf growth 96h: 34%

How did CCN(CC)S(=O)(=O)c1ccc(N2CCOCC2)c(NC(=O)C2CC2)c1 do in these assays?
Pf growth 48h: inconclusive; AmpC detergent: -10%; AmpC inh no detg: -10%; HCV inh: inconclusive; AMA1-RON2 inh: 9%; Pf growth 96h: inconclusive

From PubChem BioAssay
